Publication PMC4336329 (PLoS ONE, 2015)
The whole screen tested about 310,000 compounds, of which about 14,000 (4.5%) showed an effect of 50% or more. The effect is printed as a negative number. What follows is part of a selection rich in strong results, with near analogues and random picks from the rest.

Each compound was assayed against human ether-à-go-go-related gene (hERG) potassium channel (human, UniProt Q12809) (assay: primary screen, population patch clamp on CHO cells stably expressing hERG; higher = less effect of the substance).
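Also: peak tail current of the secondary pulse compared with the same well before compound.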

Chain of human ether-à-go-go-related gene (hERG) potassium channel (Q12809 whole entry, looked up): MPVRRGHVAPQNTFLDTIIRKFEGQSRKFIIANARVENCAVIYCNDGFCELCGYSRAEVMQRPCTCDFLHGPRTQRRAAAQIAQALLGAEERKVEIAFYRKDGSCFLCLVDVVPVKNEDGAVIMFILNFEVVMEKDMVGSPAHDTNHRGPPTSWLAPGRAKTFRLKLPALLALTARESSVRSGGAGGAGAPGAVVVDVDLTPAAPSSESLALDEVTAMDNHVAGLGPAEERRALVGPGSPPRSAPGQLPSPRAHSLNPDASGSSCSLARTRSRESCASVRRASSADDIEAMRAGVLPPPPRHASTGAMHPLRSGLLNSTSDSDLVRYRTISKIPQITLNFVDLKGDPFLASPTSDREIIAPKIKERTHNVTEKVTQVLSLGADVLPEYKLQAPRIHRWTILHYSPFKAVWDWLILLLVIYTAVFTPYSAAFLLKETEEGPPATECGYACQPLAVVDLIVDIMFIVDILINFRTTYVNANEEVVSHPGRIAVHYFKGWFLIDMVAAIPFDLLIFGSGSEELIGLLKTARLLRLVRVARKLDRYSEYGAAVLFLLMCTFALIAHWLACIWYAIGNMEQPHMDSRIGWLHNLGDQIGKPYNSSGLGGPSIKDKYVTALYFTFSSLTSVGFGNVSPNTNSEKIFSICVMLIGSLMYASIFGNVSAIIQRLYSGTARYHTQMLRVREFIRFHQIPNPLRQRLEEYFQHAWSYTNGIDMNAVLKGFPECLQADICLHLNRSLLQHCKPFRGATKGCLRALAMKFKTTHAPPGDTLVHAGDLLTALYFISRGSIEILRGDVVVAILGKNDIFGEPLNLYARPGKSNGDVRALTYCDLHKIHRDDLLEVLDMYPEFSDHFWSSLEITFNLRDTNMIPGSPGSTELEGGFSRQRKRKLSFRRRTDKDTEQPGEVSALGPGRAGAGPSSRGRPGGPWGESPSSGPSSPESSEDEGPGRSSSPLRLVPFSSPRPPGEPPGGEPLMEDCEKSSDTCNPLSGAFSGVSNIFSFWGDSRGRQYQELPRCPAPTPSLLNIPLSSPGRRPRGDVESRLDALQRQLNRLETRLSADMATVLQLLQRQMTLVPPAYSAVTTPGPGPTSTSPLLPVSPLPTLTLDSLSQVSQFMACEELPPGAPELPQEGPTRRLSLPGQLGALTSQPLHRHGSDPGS

In order of rising “hERG current change (%, negative = inhibition) at 10uM” value:
1. C/C(=N/NC(=O)c1ccc(Br)o1)c1cccc(NC(=O)c2ccc(C)o2)c1  -67.6%
2. O=C(c1ccccc1)c1cccc(NC(=O)c2ccc(Br)o2)c1  -61.1%
3. C/C(=N/NC(=O)c1ccc(Br)o1)c1cccc(NC(=O)c2ccc(F)cc2)c1  -58.9%
4. C/C(=N\NC(=O)c1ccncc1)c1cccc(NC(=O)c2ccc(C(C)(C)C)cc2)c1  -53.7%
5. Cc1ccc(C)c(/C=C/C(=O)c2ccccc(=O)c2O)c1  -50.7%
6. C/C(=N/NC(=O)c1ccco1)c1cccc(NC(=O)c2ccc(C)o2)c1  -45.4%
7. Cc1ccc(CN(C(=O)c2cc(=O)c3cc(C)cc(C)c3o2)C2CCS(=O)(=O)C2)cc1 (centres unmarked)  -32.1%
8. Cc1ccc(/C=C/C(=O)c2ccccc(=O)c2O)cc1C  -24.6%
9. CCCCNC(=O)c1onc(CSc2ccc(Cl)cc2)c1C(=O)NCCCC  -20.5%
10. CCOc1ccc(Br)cc1S(=O)(=O)Nc1ccccc1N1CCOCC1  -15.8%
11. C/C(=N\NC(=O)c1cccc(Br)c1)c1cccc(NC(=O)c2ccc(C)o2)c1  -6.46%
12. O=C(Cn1cccc1)N1CCN(C(c2ccccc2)c2ccccc2)CC1  -3.68%
13. O=C(/C=C/c1ccccc1Cl)c1ccccc(=O)c1O  -1.72%
14. CC(=O)c1cccc(NC(=O)c2ccc(Br)o2)c1  -1.49%
15. O=C(Nc1ccccc1)c1ccc(Br)o1  3.15%
16. CN(C)/C=C/C(=O)c1cnc2sccn2c1=O  5.24%
17. CCN(CC(=O)NC1CCS(=O)(=O)C1)S(=O)(=O)c1ccccc1 (centres unmarked)  7.7%
18. C/C(=N/NC(=O)c1ccncc1)c1ccc(NC(=O)c2ccccc2)cc1  7.92%
19. COc1ccc(C(=O)N/N=C(/C)c2cccc(NC(=O)c3ccncc3)c2)cc1OC  8.48%
20. C/C(=N\NC(=O)c1cccc(F)c1)c1cccc(NC(=O)c2ccc(F)cc2)c1  13%
21. Cn1c(=O)c2c(nc(NC3CCCCC3)n2Cc2ccccc2)n(C)c1=O  14.2%
22. COc1ccc(N2CC(C(=O)N[C@@H](C)C(=O)NC3CCCC3)CC2=O)cc1 (some centres unmarked)  15.7%
23. C/C(=N\NC(=O)c1ccc(F)cc1)c1cccc(NC(=O)c2cccc(F)c2)c1  21.3%
